The supplement of paper PMC11001985

molecular target: WLS (lysine site: K217) (UniProt Q5T9L3); assay: lysine labeling ratio R10:1 (500 µM / 50 µM probe), SILAC-ABPP in living cells; higher = lower intrinsic lysine reactivity toward the probe, active = 2 or less; details: HeLa; probe concentrations 500 vs 50 µM
Experimental: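 Living HeLa cells (SILAC light/heavy) in PBS at room temperature were labeled with 50 µM versus 500 µM of the lysine-reactive, reductant-cleavable probe OPA-S-S-alkyne (SILAC labeling time not stated). Probe-modified peptides were CuAAC-biotinylated, captured on neutravidin and eluted with DTT/IAA, then quantified by LC-MS/MS. R = median peptide ratio per lysine (500/50 µM), combined over 3 forward and 3 reverse SILAC replicates. Ratios are capped at 20; R < 2 = hyper-reactive.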

WLS (lysine site: K217), sequence (Q5T9L3 whole entry): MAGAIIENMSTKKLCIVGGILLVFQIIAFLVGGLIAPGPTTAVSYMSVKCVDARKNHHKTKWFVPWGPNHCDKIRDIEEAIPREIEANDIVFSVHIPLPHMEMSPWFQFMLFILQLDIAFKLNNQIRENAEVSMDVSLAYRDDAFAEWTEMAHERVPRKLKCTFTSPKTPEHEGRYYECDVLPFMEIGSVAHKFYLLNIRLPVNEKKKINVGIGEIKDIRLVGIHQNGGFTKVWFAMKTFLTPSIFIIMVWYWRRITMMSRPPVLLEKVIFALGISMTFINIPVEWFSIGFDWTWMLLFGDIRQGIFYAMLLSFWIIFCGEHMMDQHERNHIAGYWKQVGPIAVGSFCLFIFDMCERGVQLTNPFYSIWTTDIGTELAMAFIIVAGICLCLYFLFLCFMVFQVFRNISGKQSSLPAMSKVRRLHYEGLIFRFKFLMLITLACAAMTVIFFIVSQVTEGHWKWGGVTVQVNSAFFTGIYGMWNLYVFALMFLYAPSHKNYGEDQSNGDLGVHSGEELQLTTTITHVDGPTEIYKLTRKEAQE

| Compound | lysine labeling ratio R10:1 |
| --- | --- |
| C#CCNC(=O)CCSSCCC(=O)NCCc1ccc(C=O)c(C=O)c1 | 2.13 (inactive) |
